The list is not random: actives were taken first. Their share in the collection is about 2.9%.
GLP1R cytotox: cytotoxicity in counter-screen for GLP-1R inverse agonists | 410,000 tested, 0.13% active | Potency, µM (doses to about 38.3 µM), for inactives: top-dose activity change, negative = inhibition, usual class: inhibitors | HEK293 cAMP-luciferase reporter cells, luminescence, 24 h;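 note: loss of luciferase light is scored as toxicity; potency is the fitted concentration of half-maximal effect; % is set by controls: 0 for no effect and ±100 for the full control effect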
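Luminescence readout: signal drop marks cytotoxicity. Plated cells grew 12 h at 37 °C, 5% CO2, received 23 nL compound for 24 h, then got luciferase reagent, read after 12 min at RT.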
ClpP mod: qHTS Assay for Activators of ClpP. ATP-dependent Clp protease proteolytic subunit (Bacillus subtilis (strain 168)), P80244. purified B. subtilis ClpP, FRET peptide cleavage, 20 min. Potency, µM (doses to about 57.5 µM), without a hit: top-dose activity change, negative = active. 340,000 tested, 1.9% active. AID 651965, 2013; active = well fitted falling curve with a large enough effect; inconclusive = small, poorly fitted or top-dose-only effect; inactive = no such curve, though single readings can be large or run the other way; note: potency is the fitted concentration of half-maximal effect; the source files actives as falling curves though it sought activators and does not explain the sign; nearly all actives have a fitted effect of over 65% in size
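Buffer: 100 mM Tris/HCl pH8, 100 mM KCl, 0.05% low protease BSA, 2.5% glycerol, 0.01% Tween-20. ClpP 10 microg/mL final; 20 min RT; delta FRET normalized to ADEP and DMSO controls.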
p53 reactivation: restores transcriptional activity of mutant p53; H1299 p53-A138V BP100-luciferase reporter, luminescence, 24 h; Potency, µM (top dose mostly 92.2 µM), for inactives: top-dose activity change, positive = activation, most hits filed as activators; 320,000 tested, 0.063% active; note: potency is the fitted concentration of half-maximal effect; % of control where 0% means no effect; nearly all actives have a fitted effect of over 45% in size
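H1299 (p53-null), stable ts p53-A138V + BP100-Luc; 1000 cells/well, Opti-MEM/10% FBS; cpd 4 pt, 1:5; 24 h, 37 deg C, 5% CO2; detection reagent 10 min RT; luminescence.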
GLP1R ag: activates the human GLP-1 receptor; HEK293 GLP-1R CRE-luciferase, luminescence, 4-6 h; cells express a hypersensitive GLP-1R form; P43220; Potency, µM (highest dose often 45.6 µM), for inactives: top-dose activation, most hits filed as activators; 380,000 tested, 0.007% active; note: potency is the fitted concentration of half-maximal effect; % of control where 0% means no effect
LDHA inh: blocks human lactate dehydrogenase A; purified LDHA, NADH/diaphorase-resazurin fluorescence; active compounds read low; AID 1347041; activity change, % (values are at about 110 or 230 µM); 480,000 tested, 0.15% active; P00338; in the data active = activity change below about -30%; inconclusive = mostly about -25% to -30%;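 note: plate controls were DMSO wells for no effect and wells without enzyme for full effect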
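LDH5 2 nM; NADH 0.06 mM, pyruvate 0.2 mM; 200 mM Tris pH 7.4, EDTA, Tween-20; 5 min RT. Detection: diaphorase 0.133 mg/mL + resazurin 37 µM, fluorescence ex540/em590 at 0 and 20 min; normalized to enzyme-free and DMSO wells.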
GLP-1R inv ag: acts as inverse agonist at human GLP-1 receptor. Potency, µM (series often up to 38.3 µM), for the others: at the highest dose activity change, negative = inhibition, hits mostly inhibitors. HEK293 GLP-1R CRE-luciferase, luminescence, 24 h; GLP-1R form is constitutively active. P43220. AID 624417. 410,000 tested, 1.6% active; note: potency is the fitted concentration of half-maximal effect; % is set by controls: 0 for no effect and ±100 for the full control effect; nearly all actives have a fitted effect of over 55% in size
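HEK293 cells stably co-expressing constitutively active GLP-1R and a cAMP-responsive luciferase reporter were seeded in DMEM with 10% Nu serum, given compounds after 12 h, and incubated 24 h at 37 deg C. Luminescence was then read.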
Active calls of the source: *; ? = inconclusive; / = no result shown. Unless noted, calls come from the whole dose curve; as a rule, active = well fitted curve in the direction sought with a large enough effect; inconclusive = small, poorly fitted or top-dose-only effect, or another doubt; inactive = no such curve, though single readings can be large; an effect the other way counts as inactive or inconclusive.

SMILES	GLP1R cytotox	ClpP mod	p53 reactivation	GLP1R ag	LDHA inh	GLP-1R inv ag
CCOc1ccc(N=C2NC(=O)S/C2=C\c2ccc(Cl)cc2)cc1	65%	-3%	-9%	-3%	-9	6%
Cc1ccc2nc(-c3ccc(N4CCOCC4)cc3)c(Nc3ccccc3C)n2c1	-20%	4%	/	/	1	?
O=C(NCC(c1ccc2c(c1)OCO2)N1CCOCC1)C(=O)Nc1ccc(F)cc1F (centres undefined)	-4%	2%	/	/	0	12%
O=C(O)C1C2C=CC(O2)C1C(=O)Nc1cc(OCC(F)(F)F)cc(OCC(F)(F)C(F)F)c1 (centres undefined)	/	/	/	/	5	/
CC1=NN(C(=O)c2ccccc2)C(O)(c2ccc(Br)cc2)C1 (centres undefined)	-19%	/	1%	9%	-6	4µM*
O=C(CCNS(=O)(=O)c1ccccc1C(F)(F)F)N1CCN(c2ccccc2O)CC1	10%	3%	-1%	-15%	4	?
O=C1N[C@@H](Cc2ccccc2)C(=O)N2[C@@H]3N(S(=O)(=O)c4ccccc4)c4ccccc4[C@]3(Br)C[C@@H]12	16%	0%	/	2%	-1	10µM*
CCN1CCc2c(OCC(=O)N3CCC(C)CC3)cccc2C1=O	-22%	/	0%	-1%	-1	1%
c1ccc(-c2nc3ccccc3o2)nc1	-3%	13µM*	28%	-1%	2	8%
Cc1ccc(Cl)cc1N1CCN(S(=O)(=O)c2ccc3c(c2)OCCO3)CC1	11%	0%	-2%	0%	-6	10µM*
COCCN1CCN(C(=O)c2cc(COc3ccc(F)cc3F)on2)CC1	8%	-5%	0%	1%	-56*	-13%
O=c1cc(CN2CCN(c3ccccc3F)CC2)c2c(ccc3ccccc32)o1	3%	28µM*	/	6%	-3	-2%
O=C(CN1CCOCC1)Nc1c2c(nc3ccccc13)N(Cc1ccccc1)CC2	-19%	22µM*	-6%	10%	-22	-33%
Cc1ccc(NC(=O)CSc2nnc(C)c(=O)n2N)c(C)c1	-12%	-1%	-25%	-7%	-37*	16%
CS(=O)(=O)Nc1ccccc1C(=O)Nc1ccccc1Cl	-7%	-29%	-9%	-9%	-12	-2%
Cc1cccc(C(=O)OCC(=O)c2c(N)n(CC(C)C)c(=O)n(C)c2=O)c1O	-14%	/	-4%	-2%	1	10µM*
O=C1c2cccc3cccc(c23)C(=O)N1OS(=O)(=O)c1ccccc1	-9%	28µM*	23%	-12%	-4	6%
CC(C)Cn1c(SCC(=O)N2CCCc3ccccc32)nc2ccccc2c1=O	-13%	/	0%	25%	-8	2.5µM*
CC1(C)Cc2c(cnn2-c2ccccc2)C(=O)/C1=N\NC(=O)c1ccccc1N	11%	1%	8%	-1%	3	-1%
CC(C)Cn1cc(C(=O)NCCCOC(C)C)c2c3ccccc3n(C)c2c1=O	-2%	28µM*	-5%	1%	-2	0%
CNC(=O)CNC(=O)c1cc(-c2cccs2)nc2ccccc12	/	/	/	/	8	/
CCn1c(C)[n+](CCOCC[n+]2c(C)n(CC)c3cc(Cl)c(Cl)cc32)c2cc(Cl)c(Cl)cc21	1%	-1%	-2%	-3%	-43*	-1%
CCOc1ccc2[nH]c(C)c(CN(C)C)c(=O)c2c1	-6%	16µM*	0%	9%	3	-6%
CN(CCOc1ccc(Br)cc1)CC(O)COc1ccc(C#N)cc1 (centres undefined)	-5%	2%	-2%	-1%	0	4.5µM*
Fc1ccc(-c2nc(-c3cccs3)[nH]c2-c2ccc(F)cc2)cc1	1%	?	1%	0%	3	?
SMILES	GLP1R cytotox	ClpP mod	p53 reactivation	GLP1R ag	LDHA inh	GLP-1R inv ag
CCN(CC)CCNC1=NCCn2c1cc1cc(OC)ccc12	13%	?	3%	-2%	6	2.8µM*
CCCOC(=O)C1=C(C)NC2=C(C(=O)CCC2)C1c1cccc(OC)c1OC (centres undefined)	21%	25µM*	-2%	4%	-3	8%
Cc1ccc(NC(=O)C2CCCN(S(=O)(=O)c3cccc4cccnc34)C2)cc1Cl (centres undefined)	-12%	-4%	/	/	-7	10µM*
C=CCNC(=S)Nc1sc2c(c1C(=O)OCC)CCN(C(=O)OCC)C2	-8%	48%	/	6%	0	5%
COc1cccc(OC)c1-c1nnc(-c2cn(C)c3ccccc23)o1	-17%	11µM*	-4%	0%	-6	25%
NC(c1ccc(F)c(F)c1)c1nc(-c2ccc3ccccc3c2)cs1 (centres undefined)	7%	-1%	/	-4%	-1	-12%
O=S(=O)(c1cccs1)N1CN(Cc2ccccc2)c2nc3ccccc3nc21	-1%	?	-18%	0%	-11	?
Cc1ccc(C(=O)NCC(c2ccco2)N2CCc3ccccc3C2)cc1 (centres undefined)	11%	-2%	1%	1%	0	?
CCCSc1nsc(NC(=O)CC)n1	4%	/	4%	4%	-8	-15%
CC(=O)c1cccc(-c2ccnc3c2CC(C(=O)NCCC(F)(F)F)O3)c1 (centres undefined)	-24%	0%	/	-1%	-2	-19%
Cc1c(C(=O)OC(C)C)sc2nc[nH]c(=O)c12	-4%	?	4%	13%	-3	65%
COc1ccc(N2CCN(C(=O)CCc3ccc(S(=O)(=O)NCC(C)C)cc3)CC2)cc1	2%	25µM*	-1%	0%	1	?
Cc1cc(NC(=O)Cn2c(=O)oc3ccc(Cl)cc32)no1	1%	-1%	-9%	-3%	-1	16%
COc1ccc(CNC(=O)c2nn(C)c3c2CSc2ccccc2-3)cc1	0%	-2%	/	/	-8	?
CCOC(=O)c1c(O)c2cc(Cl)ccc2n(CC)c1=O	1%	/	5%	-1%	1	4%
COCCNC(=S)N/N=C/c1ccc(N2CCOCC2)cc1	?	/	18%	7%	0	?

Compound activity: PubChem BioAssay, National Center for Advancing Translational Sciences (NCATS)
